Screens: PubChem BioAssay, National Center for Advancing Translational Sciences (NCATS)
Sampled rows, rich in hits. Any-hit rate of the full collection: about 12%.
JMJD2A Tudor inh: JMJD2A Tudor domain (human) inhibition | AlphaScreen JMJD2A-Tudor / H3K4me3 peptide binding | O75164 | hit rate 4.4% among 390,000 | AID 504339 | Potency, µM (titrated, usually from 114 µM), for the others: at the top dose activity change, negative = inhibition, usual class: inhibitors; further: potency means the concentration at half of the fitted maximal effect; on the % scale 0 is the no-effect control and ±100 the full control effect; nearly all actives have a fitted effect of over 50% in size
BAZ2B inh: blocks human BAZ2B. Q9UIF8. AlphaScreen BAZ2B-H3K14Ac peptide displacement. Potency, µM (top dose mostly 114 µM), without a hit: top-dose activity change, negative = inhibition, most hits filed as inhibitors. hit rate 4.4% among 360,000. AID 504333; further: potency means the concentration at half of the fitted maximal effect; on the % scale 0 is the no-effect control and ±100 the full control effect; nearly all actives have a fitted effect of over 60% in size
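Inhibition is scored as reduced AlphaScreen emission. The BAZ2B/b-H3(5-23)K14Ac complex (50 nM each) in PBS pH 7.4, 0.01% Tween-20 meets compound (up to 110 uM) for 30 min at RT before bead addition.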
PI5P4K alpha inh: inhibitors of human PI5P4K alpha | P48426 | PI5P4Kalpha enzyme, ADP-Glo luminescence, 60 min; hits give low values | max response, % | hit rate 1.2% among 330,000 | AID 652105; active means max response of -50% or lower; inconclusive means between -30% and -50%; inactive means -30% or higher; further: value at the top dose of about 77 µM; on the % scale 0 is the no-effect control and ±100 the full control effect
Target sequence (P48426 whole entry, looked up): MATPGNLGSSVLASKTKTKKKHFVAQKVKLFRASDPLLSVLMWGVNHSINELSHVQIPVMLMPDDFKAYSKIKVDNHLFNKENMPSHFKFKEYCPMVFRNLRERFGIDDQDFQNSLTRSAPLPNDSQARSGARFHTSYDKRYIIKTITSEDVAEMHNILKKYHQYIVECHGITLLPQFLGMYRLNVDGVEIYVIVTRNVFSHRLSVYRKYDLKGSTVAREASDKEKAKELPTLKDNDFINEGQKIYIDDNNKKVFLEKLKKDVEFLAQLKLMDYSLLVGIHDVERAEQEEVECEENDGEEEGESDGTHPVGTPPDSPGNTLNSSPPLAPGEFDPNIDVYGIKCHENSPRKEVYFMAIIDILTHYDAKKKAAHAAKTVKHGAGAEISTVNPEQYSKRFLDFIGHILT
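ADP-Glo luminescence end-point after a 60 min room-temperature kinase reaction. PI5P4Kalpha and substrate in HEPES pH 7.4 buffer with EGTA, 0.1% CHAPS and 5% DMSO; ATP at 5 microM final.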
PLK1 PBD block: inhibitors of human PLK1 polo-box domain binding; Plk1 PBD binding of FITC phosphopeptide, fluorescence polarization; Potency, µM, without a hit: max response, negative = inhibition, most hits filed as inhibitors; hit rate 2.8% among 360,000; AID 720504; further: potency means the concentration at half of the fitted maximal effect; series mostly up to about 57 µM; on the % scale 0 is the no-effect control and ±100 the full control effect; nearly all actives have a fitted effect of over 65% in size
G9a inh: inhibitors of human histone lysine methyltransferase G9a | Q96KQ7 | hit rate 8.8% among 350,000 | G9a H3K9 monomethylation, AlphaScreen, 2 h | Potency, µM (top dose mostly 102 µM), inactives show at the top dose activity, negative = inhibition, hits mostly inhibitors; further: potency means the concentration at half of the fitted maximal effect; on the % scale 0 is the no-effect control and ±100 the full control effect; nearly all actives have a fitted effect of over 75% in size
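Step 1: enzyme (final 20 nM) with compound, 15 min RT. Step 2: substrate peptide 500 nM and SAM 20 uM, 2 h RT. Step 3: anti-H3K9me1 antibody and AlphaScreen beads, 10 min, then plate read.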
HP1b binding inh: inhibitors of HP1-beta chromodomain binding to methylated histone tails | Potency, µM (top dose mostly 114 µM), inactives show at the highest dose activity change, negative = inhibition, actives largely listed as inhibitors | AlphaScreen HP1-beta / biotin-H3K9me3 peptide binding | P83916 | hit rate 0.56% among 390,000 | AID 540317; further: potency means the concentration at half of the fitted maximal effect; nearly all actives have a fitted effect of over 70% in size
Target sequence (P83916 whole entry, looked up): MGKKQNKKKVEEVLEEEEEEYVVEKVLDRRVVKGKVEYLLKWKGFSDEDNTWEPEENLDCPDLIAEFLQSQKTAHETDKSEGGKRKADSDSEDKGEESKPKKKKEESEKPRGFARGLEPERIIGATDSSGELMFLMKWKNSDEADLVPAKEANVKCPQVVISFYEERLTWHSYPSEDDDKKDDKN
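AlphaScreen: HP1-beta (50 nM) preformed 30 min with biotin-H3(1-18)K9me3 peptide (50 nM) in PBS pH 7.4, 0.01% Tween-20. Compound added for 30 min at RT, then streptavidin donor/nickel chelate acceptor beads (10 ug/mL) for 30 min.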
ADP-Glo interf: counter-screen for PI5P4K inhibitors: ADP-Glo detection interference, no enzyme; shares compounds with PI5P4K alpha inh; ADP-Glo detection counter-screen, luciferase luminescence, no enzyme; Potency, µM (series often up to 76.9 µM), inactives show at the top dose activity change, negative = inhibition, actives largely listed as inhibitors; 1,100 tested, under 10 active
Numbers without * were called inactive; [ ] = remark or other dose. Unless noted, the call rests on the fitted dose curve; in most records, active means well fitted curve in the direction sought with a large enough effect; inconclusive means small, poorly fitted or top-dose-only effect, or another doubt; inactive means no such curve, though single readings can be large; an effect the other way counts as inactive or inconclusive.

What do the screens show for `COc1ccc(NC(=O)CN(C)C(=O)c2cc(-c3ccco3)nc3ccccc23)cc1`?
JMJD2A Tudor inh: 14µM*; BAZ2B inh: 32µM*; PI5P4K alpha inh: -74*; PLK1 PBD block: inconclusive; G9a inh: -3%[0.501 µM]; HP1b binding inh: 45µM*; ADP-Glo interf: -5%

Results for COc1ccccc1N(CC(=O)N1CCC(C(N)=O)CC1)S(=O)(=O)c1ccccc1 ?
JMJD2A Tudor inh: -22%; BAZ2B inh: 9%; PI5P4K alpha inh: -75*; PLK1 PBD block: -9%; G9a inh: 23%; HP1b binding inh: -14%; ADP-Glo interf: -7%

Results for CCCCn1c(N)c(N(CC(C)C)C(=O)c2cc(-c3ccco3)nc3ccccc23)c(=O)[nH]c1=O ?
JMJD2A Tudor inh: -26%; BAZ2B inh: -32%; PI5P4K alpha inh: -59*; PLK1 PBD block: -15%; G9a inh: -4%[0.501 µM]; HP1b binding inh: 5%; ADP-Glo interf: 3%

What do the screens show for `NC(=O)c1c(NC(=O)c2ccccc2)sc2c1CCC2`?
JMJD2A Tudor inh: -12%; BAZ2B inh: inconclusive; PI5P4K alpha inh: -51*; PLK1 PBD block: inconclusive; G9a inh: -44%; HP1b binding inh: 68%; ADP-Glo interf: -2%

Results for NS(=O)(=O)c1cc(C(=O)NC2CCSc3ccccc32)ccc1Cl (stereo not drawn) ?
JMJD2A Tudor inh: 0.79µM*; BAZ2B inh: inconclusive; PI5P4K alpha inh: -84*; PLK1 PBD block: 6.7µM*; G9a inh: 1.6µM*; HP1b binding inh: 2.2µM*; ADP-Glo interf: 7%

Results for Cc1ccc(S(=O)(=O)N2[C@@H](c3ccccc3)C(C(=O)O)=CC[C@H]2c2ccc(Cl)c(Cl)c2)cc1 ?
JMJD2A Tudor inh: -14%; BAZ2B inh: inconclusive; PI5P4K alpha inh: -6; PLK1 PBD block: inconclusive; G9a inh: 24%[2.33 µM]; HP1b binding inh: 30%

How did Cc1[nH]n(-c2ccccc2)c(=O)c1N=Nc1ccccc1O do in these assays?
JMJD2A Tudor inh: inconclusive; BAZ2B inh: inconclusive; PI5P4K alpha inh: 8; PLK1 PBD block: -11%; G9a inh: inconclusive; HP1b binding inh: -39%

How did O=c1oc(-c2ccccc2)nc2sc3c(c12)CCC3 do in these assays?
JMJD2A Tudor inh: -27%; BAZ2B inh: 50µM*; PI5P4K alpha inh: -54*; PLK1 PBD block: -13%; G9a inh: -17%; HP1b binding inh: 4%; ADP-Glo interf: -2%

Results for COc1ccc(-c2cc3ccc(OCC(C)=O)cc3oc2=O)cc1OC ?
JMJD2A Tudor inh: 3%; BAZ2B inh: -14%; PI5P4K alpha inh: -13; PLK1 PBD block: -9%; G9a inh: 6%; HP1b binding inh: 25%

Results for COc1ccc(N(C(=O)C2CSC(=O)C2)C(C(=O)NC(C)(C)C)c2ccncc2)cc1 (stereo not drawn) ?
JMJD2A Tudor inh: -10%; BAZ2B inh: 7%; PI5P4K alpha inh: -78*; PLK1 PBD block: -5%; G9a inh: -4%[0.501 µM]; HP1b binding inh: 28%; ADP-Glo interf: 2%

Results for Cc1onc(-c2c(F)cccc2Cl)c1C(=O)OCC(=O)NCc1ccco1 ?
JMJD2A Tudor inh: -35%; BAZ2B inh: inconclusive; PI5P4K alpha inh: -51*; PLK1 PBD block: -16%; G9a inh: -43%[12.7 µM]; HP1b binding inh: 3%; ADP-Glo interf: -5%

Results for Cc1cccc(NS(=O)(=O)c2ccc(C)c(C(=O)NNC(=O)c3csc(N4CCOCC4)n3)c2)c1 ?
JMJD2A Tudor inh: -23%; PI5P4K alpha inh: -3; PLK1 PBD block: -3%; HP1b binding inh: 26%

How did O=C(c1ccc2c(c1)N(Cc1ccc(Cl)cc1)C(=O)c1ccccc1S2(=O)=O)N1CCCCCC1 do in these assays?
JMJD2A Tudor inh: -10%; BAZ2B inh: -20%; G9a inh: -25%[59 µM]; HP1b binding inh: 24%

How did COc1ccccc1-n1c(C)cc(SC)c(C(C)=O)c1=S do in these assays?
JMJD2A Tudor inh: -13%; BAZ2B inh: 5%; PI5P4K alpha inh: -8; PLK1 PBD block: 1%; G9a inh: 22%[59 µM]; HP1b binding inh: 6%

What do the screens show for `CCCCNC(=O)c1cc2cc(OC)ccc2[nH]1`?
JMJD2A Tudor inh: -19%; BAZ2B inh: -3%; PI5P4K alpha inh: -14; PLK1 PBD block: -6%; G9a inh: -13%; HP1b binding inh: 37%

What do the screens show for `CCOc1cc(/C=N/N2CCN(Cc3ccccc3)CC2)ccc1O`?
JMJD2A Tudor inh: inconclusive; BAZ2B inh: inconclusive; PI5P4K alpha inh: 7; PLK1 PBD block: 0%; G9a inh: inconclusive; HP1b binding inh: -16%

What do the screens show for `O=C(c1ccccc1)c1cc2cc(Cl)ccc2[nH]1`?
JMJD2A Tudor inh: -10%; BAZ2B inh: 9%; PI5P4K alpha inh: 3; PLK1 PBD block: 0%; G9a inh: -8%; HP1b binding inh: 11%

What do the screens show for `N#Cc1cc(NCC2CCCO2)c([N+](=O)[O-])cc1C#N` (stereo not drawn)?
JMJD2A Tudor inh: -21%; BAZ2B inh: -1%; PI5P4K alpha inh: -19; PLK1 PBD block: -14%; G9a inh: 1%[59 µM]; HP1b binding inh: -4%

Results for Cc1cc(O)ccc1Nc1cc(-c2cccc(N(C)C)c2)ncn1 ?
PLK1 PBD block: -9%; ADP-Glo interf: -6%

How did C=CCNC(=O)c1c(CSc2ccc(Cl)cc2)noc1C(=O)NCc1ccccc1 do in these assays?
JMJD2A Tudor inh: 0%; PI5P4K alpha inh: 11; PLK1 PBD block: 6%; HP1b binding inh: 61%

How did Cc1ccsc1CNC(=O)C1(C)CCN1C(C)C (stereo not drawn) do in these assays?
PI5P4K alpha inh: -1; PLK1 PBD block: -13%

How did NC(=O)c1c(NC(=O)CN2CCCC2)sc2c1CCCC2 do in these assays?
JMJD2A Tudor inh: 18µM*; BAZ2B inh: 0%; PI5P4K alpha inh: -53*; PLK1 PBD block: 3µM*; G9a inh: 30%[12.7 µM]; HP1b binding inh: -1%; ADP-Glo interf: 3%

What do the screens show for `Cc1ccc2nc(NC(=O)C3CC(=O)N(Cc4ccco4)C3)sc2c1` (stereo not drawn)?
JMJD2A Tudor inh: -20%; BAZ2B inh: -37%; PI5P4K alpha inh: -2; PLK1 PBD block: -11%; G9a inh: -50%; HP1b binding inh: 12%

How did CCOC(=O)Nc1ccc2c(CNC(C)c3ccccc3OC)cc(=O)oc2c1 (stereo not drawn) do in these assays?
JMJD2A Tudor inh: -21%; BAZ2B inh: -10%; PI5P4K alpha inh: -90*; PLK1 PBD block: -1%; G9a inh: -10%; HP1b binding inh: 3%; ADP-Glo interf: -6%

How did COc1ccc(NC(=O)CSc2nc(SC)ns2)cc1 do in these assays?
JMJD2A Tudor inh: -4%; BAZ2B inh: -1%; PI5P4K alpha inh: 1; PLK1 PBD block: -8%; G9a inh: -12%; HP1b binding inh: 43%
